# Reference: article PMC7862700, “An all-to-all approach to the identification of sequence-specific readers for epigenetic DNA modifications on cytosine”
# How the values were obtained:
# Experiment in all cases: DAPPL (digital affinity profiling via proximity ligation, sequencing); 10 mM Tris-HCl pH 7.5, 50 mM NaCl, 1 mM DTT, 4% glycerol, room temperature, 30 min; GST-TFs on glutathione beads, 16-mer random dsDNA library, 0.1% formaldehyde crosslink after washing; high values mean tight binding
# Conditions in all cases: protein: recombinant; tags: N-terminal GST; dsDNA, one strand shown
# FLI1 = target: T1, FLI1 (Homo sapiens, UniProt Q01543 1-452)
# T1 sequence: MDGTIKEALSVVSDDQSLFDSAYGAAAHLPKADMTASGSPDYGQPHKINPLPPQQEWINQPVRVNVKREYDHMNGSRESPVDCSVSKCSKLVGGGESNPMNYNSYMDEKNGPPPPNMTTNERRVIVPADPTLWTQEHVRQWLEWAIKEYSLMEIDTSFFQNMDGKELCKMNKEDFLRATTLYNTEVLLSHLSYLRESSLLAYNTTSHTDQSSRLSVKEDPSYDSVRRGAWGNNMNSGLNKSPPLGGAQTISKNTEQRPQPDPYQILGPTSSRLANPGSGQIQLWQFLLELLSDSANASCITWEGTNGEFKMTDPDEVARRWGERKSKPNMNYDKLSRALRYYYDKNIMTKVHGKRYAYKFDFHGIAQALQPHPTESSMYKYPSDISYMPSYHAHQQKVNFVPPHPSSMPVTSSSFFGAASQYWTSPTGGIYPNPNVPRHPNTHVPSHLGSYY
# Procedure, shortened: (§1)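 After expression in yeast as GST fusions, human transcription factors were bound to glutathione beads, DNA-barcoded and mixed with a tag-only sample. The pools were incubated with 200 nmole of a 16-mer random double-stranded DNA library in Tris/NaCl/DTT/glycerol buffer (30 min, room temperature), washed and crosslinked with 0.1% formaldehyde. Proximity ligation with BsaI/T4 ligase ran for 1 h at 37 °C, before PCR amplification and sequencing on an Illumina NextSeq500. Binding signal is a hexamer's read frequency for a factor divided by its frequency for the tag-only sample.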
# ELK1 = target: T2, ELK1 (Homo sapiens, UniProt P19419 1-428)
# T2 sequence: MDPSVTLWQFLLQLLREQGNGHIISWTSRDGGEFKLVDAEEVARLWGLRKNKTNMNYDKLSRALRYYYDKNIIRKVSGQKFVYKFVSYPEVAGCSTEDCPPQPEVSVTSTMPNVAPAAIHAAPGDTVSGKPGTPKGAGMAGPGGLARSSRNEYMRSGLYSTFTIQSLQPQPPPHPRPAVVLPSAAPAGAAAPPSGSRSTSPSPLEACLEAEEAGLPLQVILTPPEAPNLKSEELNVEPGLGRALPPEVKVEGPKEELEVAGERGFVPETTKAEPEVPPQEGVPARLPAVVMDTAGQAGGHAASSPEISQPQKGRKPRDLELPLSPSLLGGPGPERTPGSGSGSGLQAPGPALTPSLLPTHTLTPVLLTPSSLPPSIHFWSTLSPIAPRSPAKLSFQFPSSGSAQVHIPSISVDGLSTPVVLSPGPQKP
# Procedure, shortened: as §1
# GABPA = target: T3, GABPA (Homo sapiens, UniProt Q06546 1-454)
# T3 sequence: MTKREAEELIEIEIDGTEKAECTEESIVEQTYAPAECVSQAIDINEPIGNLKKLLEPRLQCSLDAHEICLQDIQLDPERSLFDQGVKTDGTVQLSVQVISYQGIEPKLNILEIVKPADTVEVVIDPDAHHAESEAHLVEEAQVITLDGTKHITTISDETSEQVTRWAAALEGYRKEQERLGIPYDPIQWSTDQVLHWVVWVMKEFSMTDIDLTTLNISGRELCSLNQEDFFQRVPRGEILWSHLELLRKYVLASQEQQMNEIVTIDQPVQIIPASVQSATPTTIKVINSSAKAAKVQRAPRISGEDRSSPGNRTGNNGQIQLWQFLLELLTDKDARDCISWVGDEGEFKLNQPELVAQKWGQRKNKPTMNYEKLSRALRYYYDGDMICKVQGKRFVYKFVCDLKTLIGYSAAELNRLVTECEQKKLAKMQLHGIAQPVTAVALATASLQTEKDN
# Procedure, shortened: as §1
# ERG = target: T4, ERG (Homo sapiens, UniProt P11308 1-479)
# T4 sequence: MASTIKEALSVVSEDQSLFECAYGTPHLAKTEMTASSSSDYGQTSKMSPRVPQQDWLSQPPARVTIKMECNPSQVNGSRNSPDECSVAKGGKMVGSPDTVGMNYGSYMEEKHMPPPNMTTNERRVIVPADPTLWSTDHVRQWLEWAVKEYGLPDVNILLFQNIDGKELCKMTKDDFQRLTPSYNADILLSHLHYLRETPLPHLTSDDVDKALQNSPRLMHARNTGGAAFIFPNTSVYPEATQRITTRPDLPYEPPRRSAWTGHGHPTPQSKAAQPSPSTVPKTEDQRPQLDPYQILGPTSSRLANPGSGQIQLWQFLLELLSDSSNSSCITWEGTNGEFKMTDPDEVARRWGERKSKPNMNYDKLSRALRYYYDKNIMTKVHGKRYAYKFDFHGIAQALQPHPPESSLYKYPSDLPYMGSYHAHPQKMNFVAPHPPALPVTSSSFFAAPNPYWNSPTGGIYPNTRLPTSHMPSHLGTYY
# Procedure, shortened: as §1
# ELF1 = ELF1 (Homo sapiens, UniProt P32519 1-619)
# ELF1, sequence (P32519 whole entry): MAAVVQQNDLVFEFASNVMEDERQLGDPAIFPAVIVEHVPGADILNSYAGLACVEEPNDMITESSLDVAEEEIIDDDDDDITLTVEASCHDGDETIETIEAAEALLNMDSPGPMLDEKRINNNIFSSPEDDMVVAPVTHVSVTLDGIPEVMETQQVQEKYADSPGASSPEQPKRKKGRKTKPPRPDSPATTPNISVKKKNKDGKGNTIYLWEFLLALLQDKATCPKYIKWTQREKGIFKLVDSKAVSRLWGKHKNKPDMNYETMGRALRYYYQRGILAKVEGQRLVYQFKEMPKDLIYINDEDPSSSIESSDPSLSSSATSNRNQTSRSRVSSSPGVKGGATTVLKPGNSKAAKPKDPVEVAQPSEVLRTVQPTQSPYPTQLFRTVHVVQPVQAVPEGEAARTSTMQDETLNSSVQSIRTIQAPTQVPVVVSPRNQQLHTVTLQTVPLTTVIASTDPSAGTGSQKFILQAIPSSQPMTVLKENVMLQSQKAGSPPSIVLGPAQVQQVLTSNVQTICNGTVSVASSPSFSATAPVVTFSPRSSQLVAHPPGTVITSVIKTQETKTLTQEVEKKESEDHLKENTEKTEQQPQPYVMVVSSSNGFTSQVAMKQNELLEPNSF
# Procedure, shortened: as §1
# EHF = target: T5, EHF (Homo sapiens, UniProt Q9NZC4 1-300)
# T5 sequence: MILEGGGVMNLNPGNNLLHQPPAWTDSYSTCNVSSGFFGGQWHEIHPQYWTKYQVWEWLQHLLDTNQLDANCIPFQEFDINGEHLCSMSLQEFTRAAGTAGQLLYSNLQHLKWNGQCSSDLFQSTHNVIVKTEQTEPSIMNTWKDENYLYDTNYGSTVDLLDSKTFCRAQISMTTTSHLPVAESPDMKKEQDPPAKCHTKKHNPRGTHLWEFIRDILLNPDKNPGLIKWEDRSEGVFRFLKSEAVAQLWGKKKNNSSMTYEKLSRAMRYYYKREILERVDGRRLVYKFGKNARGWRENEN
# Procedure, shortened: as §1
# SPI1 = SPI1 (Homo sapiens, UniProt P17947 1-270)
# Procedure, shortened: as §1
# SPIB = SPIB (Homo sapiens, UniProt Q01892 1-262)
# SPIB, sequence (Q01892 whole entry): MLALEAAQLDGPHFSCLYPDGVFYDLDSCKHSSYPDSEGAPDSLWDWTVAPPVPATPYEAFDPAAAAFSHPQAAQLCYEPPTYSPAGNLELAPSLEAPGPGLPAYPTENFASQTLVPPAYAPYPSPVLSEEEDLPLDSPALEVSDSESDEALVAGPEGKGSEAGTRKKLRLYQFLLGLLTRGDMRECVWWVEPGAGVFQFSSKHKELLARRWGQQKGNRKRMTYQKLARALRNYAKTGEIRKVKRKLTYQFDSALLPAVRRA
# Procedure, shortened: as §1
# ELK3 = target: T6, ELK3 (Homo sapiens, UniProt P41970 1-407)
# T6 sequence: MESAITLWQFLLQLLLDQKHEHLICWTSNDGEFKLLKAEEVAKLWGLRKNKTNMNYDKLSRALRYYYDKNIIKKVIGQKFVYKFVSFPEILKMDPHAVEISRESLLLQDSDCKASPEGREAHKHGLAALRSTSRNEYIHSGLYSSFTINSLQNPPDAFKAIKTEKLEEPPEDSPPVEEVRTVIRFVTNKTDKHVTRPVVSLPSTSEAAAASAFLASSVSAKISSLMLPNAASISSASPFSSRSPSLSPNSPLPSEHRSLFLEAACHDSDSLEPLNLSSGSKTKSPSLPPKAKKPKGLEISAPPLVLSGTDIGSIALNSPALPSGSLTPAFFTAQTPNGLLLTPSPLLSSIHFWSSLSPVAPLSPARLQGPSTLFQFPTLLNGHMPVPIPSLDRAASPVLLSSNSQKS
# Procedure, shortened: as §1
# FEV = target: T7, FEV (Homo sapiens, UniProt Q99581 1-238)
# T7 sequence: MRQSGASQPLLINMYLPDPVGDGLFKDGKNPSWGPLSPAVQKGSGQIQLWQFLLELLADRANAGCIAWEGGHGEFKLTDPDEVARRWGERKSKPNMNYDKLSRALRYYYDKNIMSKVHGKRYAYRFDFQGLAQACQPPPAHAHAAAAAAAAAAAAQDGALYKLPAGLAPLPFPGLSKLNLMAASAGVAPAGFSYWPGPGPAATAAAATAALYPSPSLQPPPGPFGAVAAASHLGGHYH
# Procedure, shortened: as §1
# ETV5 = ETV5 (Homo sapiens, UniProt P41161 1-510)
# ETV5, sequence (P41161 whole entry): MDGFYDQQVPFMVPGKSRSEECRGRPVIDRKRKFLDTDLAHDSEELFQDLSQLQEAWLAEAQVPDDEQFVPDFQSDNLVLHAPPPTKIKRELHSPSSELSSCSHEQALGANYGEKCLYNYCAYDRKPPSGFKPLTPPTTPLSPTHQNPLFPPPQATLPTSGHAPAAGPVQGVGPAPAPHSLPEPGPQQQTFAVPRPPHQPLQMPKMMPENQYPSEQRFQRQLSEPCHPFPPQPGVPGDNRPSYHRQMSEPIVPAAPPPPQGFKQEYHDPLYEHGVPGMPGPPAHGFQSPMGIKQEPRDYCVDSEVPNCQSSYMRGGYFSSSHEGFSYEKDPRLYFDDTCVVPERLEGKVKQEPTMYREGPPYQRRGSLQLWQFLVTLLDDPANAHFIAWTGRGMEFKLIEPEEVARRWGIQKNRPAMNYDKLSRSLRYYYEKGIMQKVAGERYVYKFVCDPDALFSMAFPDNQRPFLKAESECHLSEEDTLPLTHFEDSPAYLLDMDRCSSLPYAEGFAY
# Procedure, shortened: as §1
# SPIC = target: T8, SPIC (Homo sapiens, UniProt Q8N5J4 1-248)
# T8 sequence: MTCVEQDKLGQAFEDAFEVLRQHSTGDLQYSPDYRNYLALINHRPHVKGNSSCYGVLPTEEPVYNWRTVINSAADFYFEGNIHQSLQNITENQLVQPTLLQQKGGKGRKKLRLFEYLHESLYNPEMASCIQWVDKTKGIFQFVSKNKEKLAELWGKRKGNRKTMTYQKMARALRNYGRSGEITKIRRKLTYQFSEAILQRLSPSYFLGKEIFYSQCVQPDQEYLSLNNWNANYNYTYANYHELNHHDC
# Procedure, shortened: as §1
# ELF4 = ELF4 (Homo sapiens, UniProt Q99607 1-663)
# ELF4, sequence (Q99607 whole entry): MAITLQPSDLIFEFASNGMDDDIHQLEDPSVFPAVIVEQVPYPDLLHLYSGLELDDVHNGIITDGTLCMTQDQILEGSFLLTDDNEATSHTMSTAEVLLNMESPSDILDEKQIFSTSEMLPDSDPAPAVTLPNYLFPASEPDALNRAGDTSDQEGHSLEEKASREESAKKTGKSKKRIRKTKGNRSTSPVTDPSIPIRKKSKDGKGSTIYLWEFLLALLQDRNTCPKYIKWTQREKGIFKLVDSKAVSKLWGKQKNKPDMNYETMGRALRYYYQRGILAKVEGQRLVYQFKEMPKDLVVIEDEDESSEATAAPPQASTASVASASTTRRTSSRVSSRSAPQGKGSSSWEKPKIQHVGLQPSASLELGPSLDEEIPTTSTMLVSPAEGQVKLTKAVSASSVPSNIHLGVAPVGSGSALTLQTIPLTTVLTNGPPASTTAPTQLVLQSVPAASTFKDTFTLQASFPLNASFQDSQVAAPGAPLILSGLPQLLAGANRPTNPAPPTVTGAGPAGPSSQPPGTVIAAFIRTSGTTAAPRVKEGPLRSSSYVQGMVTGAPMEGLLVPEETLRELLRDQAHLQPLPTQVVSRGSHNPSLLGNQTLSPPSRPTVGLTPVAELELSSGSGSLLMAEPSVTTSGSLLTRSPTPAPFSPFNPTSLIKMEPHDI
# Procedure, shortened: as §1
# ETV1 = ETV1 (Homo sapiens, UniProt P50549 1-477)
# ETV1, sequence (P50549 whole entry): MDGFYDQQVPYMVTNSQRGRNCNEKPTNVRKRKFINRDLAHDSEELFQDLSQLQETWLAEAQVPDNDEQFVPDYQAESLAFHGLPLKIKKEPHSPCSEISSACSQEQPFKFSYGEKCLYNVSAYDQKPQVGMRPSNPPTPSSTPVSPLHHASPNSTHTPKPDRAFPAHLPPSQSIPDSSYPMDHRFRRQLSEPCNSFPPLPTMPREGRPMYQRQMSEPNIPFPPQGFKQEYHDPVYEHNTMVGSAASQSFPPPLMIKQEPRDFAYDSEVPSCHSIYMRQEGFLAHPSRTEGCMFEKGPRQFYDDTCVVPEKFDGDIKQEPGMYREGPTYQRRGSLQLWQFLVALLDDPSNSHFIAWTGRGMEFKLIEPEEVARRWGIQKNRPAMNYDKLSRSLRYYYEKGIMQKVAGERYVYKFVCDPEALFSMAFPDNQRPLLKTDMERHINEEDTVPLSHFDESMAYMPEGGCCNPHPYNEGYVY
# Procedure, shortened: as §1
# ERF = target: T9, ERF (Homo sapiens, UniProt P50548 1-548)
# T9 sequence: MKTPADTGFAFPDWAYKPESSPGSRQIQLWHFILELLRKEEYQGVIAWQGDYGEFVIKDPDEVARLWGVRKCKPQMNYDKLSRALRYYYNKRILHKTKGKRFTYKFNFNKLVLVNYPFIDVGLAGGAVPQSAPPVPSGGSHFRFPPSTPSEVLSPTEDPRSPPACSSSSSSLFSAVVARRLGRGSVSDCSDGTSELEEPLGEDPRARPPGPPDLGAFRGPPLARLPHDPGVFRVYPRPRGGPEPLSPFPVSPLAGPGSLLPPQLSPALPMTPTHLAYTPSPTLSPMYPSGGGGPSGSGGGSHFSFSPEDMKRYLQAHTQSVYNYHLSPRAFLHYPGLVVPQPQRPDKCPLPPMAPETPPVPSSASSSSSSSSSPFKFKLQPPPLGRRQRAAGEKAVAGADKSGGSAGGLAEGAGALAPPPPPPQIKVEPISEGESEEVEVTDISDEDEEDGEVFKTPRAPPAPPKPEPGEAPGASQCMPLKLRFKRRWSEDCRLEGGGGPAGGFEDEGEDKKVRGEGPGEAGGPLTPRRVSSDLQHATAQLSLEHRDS
# Procedure, shortened: as §1
# ETV3L = target: T10, ETV3L (Homo sapiens, UniProt Q6ZN32 1-361)
# T10 sequence: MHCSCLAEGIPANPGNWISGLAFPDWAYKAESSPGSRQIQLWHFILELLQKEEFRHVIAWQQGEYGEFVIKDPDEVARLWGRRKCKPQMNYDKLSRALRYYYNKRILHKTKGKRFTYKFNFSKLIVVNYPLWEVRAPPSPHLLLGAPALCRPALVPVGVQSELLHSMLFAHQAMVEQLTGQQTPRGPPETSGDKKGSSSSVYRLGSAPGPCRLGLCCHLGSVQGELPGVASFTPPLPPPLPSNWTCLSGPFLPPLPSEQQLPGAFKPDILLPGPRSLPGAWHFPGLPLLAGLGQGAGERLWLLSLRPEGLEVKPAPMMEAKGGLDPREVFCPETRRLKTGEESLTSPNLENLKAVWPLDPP
# Procedure, shortened: as §1
# ETS2 = target: T11, ETS2 (Homo sapiens, UniProt P15036 1-469)
# T11 sequence: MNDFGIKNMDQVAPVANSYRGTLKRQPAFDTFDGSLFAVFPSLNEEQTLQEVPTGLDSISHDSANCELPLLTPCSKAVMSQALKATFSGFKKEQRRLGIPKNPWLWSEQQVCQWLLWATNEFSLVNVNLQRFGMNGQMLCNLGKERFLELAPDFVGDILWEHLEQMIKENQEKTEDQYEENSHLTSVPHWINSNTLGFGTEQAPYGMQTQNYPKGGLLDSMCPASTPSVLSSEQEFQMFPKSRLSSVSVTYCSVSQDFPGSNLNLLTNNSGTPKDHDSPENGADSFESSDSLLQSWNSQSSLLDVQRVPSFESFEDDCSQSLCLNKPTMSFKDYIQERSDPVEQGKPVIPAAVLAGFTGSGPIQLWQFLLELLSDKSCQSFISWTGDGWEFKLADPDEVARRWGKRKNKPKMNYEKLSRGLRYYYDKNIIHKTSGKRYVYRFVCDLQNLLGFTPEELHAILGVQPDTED
# Procedure, shortened: as §1
# ETV3 = target: T12, ETV3 (Homo sapiens, UniProt P41162-2 1-143)
# T12 sequence: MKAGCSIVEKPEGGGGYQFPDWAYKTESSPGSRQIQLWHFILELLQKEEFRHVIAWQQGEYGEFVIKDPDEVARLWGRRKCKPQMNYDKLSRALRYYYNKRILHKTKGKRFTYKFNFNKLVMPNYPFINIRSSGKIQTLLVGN
# Procedure, shortened: as §1
# ETV6 = ETV6 (Homo sapiens, UniProt P41212 1-452)
# ETV6, sequence (P41212 whole entry): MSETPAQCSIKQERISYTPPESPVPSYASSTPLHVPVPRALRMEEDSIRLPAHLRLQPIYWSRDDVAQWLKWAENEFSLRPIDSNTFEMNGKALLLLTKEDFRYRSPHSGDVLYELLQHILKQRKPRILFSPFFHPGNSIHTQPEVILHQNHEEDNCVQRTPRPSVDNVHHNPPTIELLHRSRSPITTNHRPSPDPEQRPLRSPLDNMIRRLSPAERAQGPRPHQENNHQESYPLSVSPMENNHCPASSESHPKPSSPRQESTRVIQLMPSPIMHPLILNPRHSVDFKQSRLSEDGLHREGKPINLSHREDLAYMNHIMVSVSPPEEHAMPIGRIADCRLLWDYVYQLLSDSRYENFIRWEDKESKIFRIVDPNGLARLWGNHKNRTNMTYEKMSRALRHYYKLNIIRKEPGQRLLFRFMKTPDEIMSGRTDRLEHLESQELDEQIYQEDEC
# Procedure, shortened: as §1
sequence,measurement,setting,value
GTCCCA,binding signal,FLI1,"1.03 fold enrichment (6-mer frequency, TF over GST control)"
same,binding signal,ELK1,"1.14 fold enrichment (6-mer frequency, TF over GST control)"
same,binding signal,GABPA,"1.11 fold enrichment (6-mer frequency, TF over GST control)"
same,binding signal,ERG,"1.17 fold enrichment (6-mer frequency, TF over GST control)"
same,binding signal,ELF1,"1.14 fold enrichment (6-mer frequency, TF over GST control)"
same,binding signal,EHF,"1.1 fold enrichment (6-mer frequency, TF over GST control)"
same,binding signal,SPI1,"1.13 fold enrichment (6-mer frequency, TF over GST control)"
same,binding signal,SPIB,"1.06 fold enrichment (6-mer frequency, TF over GST control)"
same,binding signal,ELK3,"1.18 fold enrichment (6-mer frequency, TF over GST control)"
same,binding signal,FEV,"1.12 fold enrichment (6-mer frequency, TF over GST control)"
same,binding signal,ETV5,"1.05 fold enrichment (6-mer frequency, TF over GST control)"
same,binding signal,SPIC,"1.12 fold enrichment (6-mer frequency, TF over GST control)"
same,binding signal,ELF4,"1.13 fold enrichment (6-mer frequency, TF over GST control)"
same,binding signal,ETV1,"1.14 fold enrichment (6-mer frequency, TF over GST control)"
same,binding signal,ERF,"1.12 fold enrichment (6-mer frequency, TF over GST control)"
same,binding signal,ETV3L,"1.13 fold enrichment (6-mer frequency, TF over GST control)"
same,binding signal,ETS2,"1.05 fold enrichment (6-mer frequency, TF over GST control)"
same,binding signal,ETV3,"1.07 fold enrichment (6-mer frequency, TF over GST control)"
same,binding signal,ETV6,"1.03 fold enrichment (6-mer frequency, TF over GST control)"
